Data reported in ChEMBL document CHEMBL4513216, “Probing the Open Global Health Chemical Diversity Library for Multistage-Active Starting Points for Next-Generation Antimalarials” (ACS Infect Dis, 2020).
In all, about 68,000 compounds went through this assay and about 2,700 (4%) showed an effect of 50% or more. The sample holds strong results, similar compounds and a random draw of the others, so the mix is not that of the screen.

Each compound was assayed on Plasmodium berghei (assay: Screen against P. berghei liver stage (PbLuc), transformed with Luciferase, at 2uM). Conditions: tested at 2 uM.
Assay type: functional, HepG2
Work on `O=C(Nc1ccccc1)N1CCN(Cc2noc(C3CC3)n2)CC1` yielded an INHIBITION of 31.7%.
`CN1CCC(N(C)C(=O)CSc2ccc(F)c(F)c2)C1=O` (stereo not drawn) showed an INHIBITION of -15.11%.
Compound `CSCc1cccc(S(=O)(=O)NCCCn2ccnc2)c1` has an INHIBITION of 16.48%.
`CCc1ccc(S(=O)(=O)Nc2ccncc2)s1` gave an INHIBITION of -13.03%.
Work on `O=C1CCCN1CCN1CCC(c2ccn[nH]2)CC1` yielded an INHIBITION of 33.26%.
For `COc1cccc(CC(=O)N2CCc3ncnc(C)c3CC2)c1`, the INHIBITION was 19.49%.
For `CC(Cn1cccn1)C(=O)N1CCC(Nc2cccnn2)CC1` (stereo not drawn), the INHIBITION was 57.23%.
`Cc1nn(C)c(C)c1C(=O)N1CCN(C(=O)CC2CCCCC2)CC1` showed an INHIBITION of 43.44%.
Work on `COc1ccc(CS(=O)(=O)CC(=O)NCc2ccccc2F)cc1F` yielded an INHIBITION of 6.13%.
`N#Cc1ccccc1CNC(C(=O)N1CCOCC1)c1ccccc1` (stereo not drawn) gave an INHIBITION of -13.11%.
With `NC1CC(C(F)(F)F)=NC=C1c1ccc(Cl)cc1` (stereo not drawn) the INHIBITION was -19.36%.
Work on `COCCc1noc(CN2CCCC(Cn3nc(C)nc3C)C2)n1` (stereo not drawn) yielded an INHIBITION of 30.91%.
Work on `Cc1ncnc2c1CCN(Cc1cccs1)CC2` yielded an INHIBITION of -8.24%.
`Cc1cccc(=O)n1CCC(=O)N1CC[C@@](O)(C2CCC2)[C@H](C)C1` showed an INHIBITION of -11.55%.
`CC(c1cn2ncsc2n1)n1cc2[nH]cccc-2c1=O` (stereo not drawn) gave an INHIBITION of 30.09%.
In the case of `Cc1nnc2n1CCN(C(=O)c1cnc3c(cnn3CC(C)C)c1)C2`, the INHIBITION is reported as 56.89%.
Compound `CC(C)N1CCC(CC(=O)N2CCC(C(O)c3nccn3C)CC2)CC1` (stereo not drawn) has an INHIBITION of 15.11%.
Compound `CC(C)=CCN1CCN(C(=O)CSc2ccccn2)[C@H]2CS(=O)(=O)C[C@H]21` has an INHIBITION of 64.9%.
Work on `O=C([C@@H]1COC[C@H]2CN(C3CCCC3)C[C@H]21)N1CCC(F)CC1` yielded an INHIBITION of 9.45%.
Work on `COc1ccc(F)cc1C(=O)N1CCC2(CCC(=O)N(C(C)C)C2)CC1` yielded an INHIBITION of 23.76%.
In the case of `CCc1nsc(NC2CCCn3nc(COC)nc32)n1` (stereo not drawn), the INHIBITION is reported as -11.71%.
With `Cc1ccsc1CNC(=O)CC1CN(C(=O)OC(C)(C)C)C1` the INHIBITION was 55.36%.
`CC(C)C1CN(C(=O)c2cc(=O)[nH]c(=O)[nH]2)CCCN1CC1CC1` (stereo not drawn) was tested, and the INHIBITION was -15.77%.
`Brc1cccc(C2(CNCc3cc[nH]c3)CCOCC2)c1` showed an INHIBITION of 10.93%.
`COCCN1C[C@H]2CN(Cc3cccc(OC)c3)CCN2C1=O` gave an INHIBITION of 36.44%.
Work on `Cc1ccc(-c2noc(CN3CCOC(CN(C)C)C3)n2)cc1F` (stereo not drawn) yielded an INHIBITION of -19.76%.
`COc1cccc2ccc(CN3CCN(c4cccnc4)CC3)nc12` was tested, and the INHIBITION was -18.81%.
`Cc1nnc(N2CC[C@H]3C[C@H](C(=O)N(C)C)O[C@@H]3C2)s1` gave an INHIBITION of 4.42%.
Compound `N#Cc1ccc(NCc2cccc(COC3CCOCC3)c2)nc1` has an INHIBITION of 66.24%.
Work on `Cc1cc(C)c2[nH]c(C(=O)NCCN3CCNC3=O)c(C)c2c1` yielded an INHIBITION of 8.76%.
In the case of `CC(SCCC(=O)NC(N)=O)c1cccc(F)c1` (stereo not drawn), the INHIBITION is reported as 4.07%.
In the case of `CC(C)CN1CC[C@H](c2nnc(COc3ccc(F)cc3)o2)C1`, the INHIBITION is reported as 10.65%.
For `NC(=O)c1ccc2c(c1)nc1n2CCN(Cc2cccnc2)C1`, the INHIBITION was 8.41%.
With `CC1CN(CC(=O)N2CCOCC2)CCN1Cc1nccn1C` (stereo not drawn) the INHIBITION was 66.27%.
Work on `CCn1ncc(CN2CCc3c(nc(-c4cccnc4)[nH]c3=O)C2)c1C` yielded an INHIBITION of 54.82%.
Compound `Cc1cnn(CCNCC(=O)Nc2ccc(Cl)cn2)c1` has an INHIBITION of -1.56%.
`CC(C)(C)C(=O)NCCC(=O)N1CCC(Nc2cccnn2)CC1` was tested, and the INHIBITION was -27.69%.
`CCS(=O)(=O)N1CCc2c(cccc2NCc2nc(C)c(C)o2)C1` showed an INHIBITION of -23.97%.
In the case of `CCc1nc(CN2CCCN(C(=O)CCc3ccco3)CC2)cs1`, the INHIBITION is reported as 44.12%.
Compound `Cc1nc(COc2ccc(N(C)S(C)(=O)=O)cc2)sc1C` has an INHIBITION of -26.08%.
With `COCCN1CCc2cc(C(=O)NC(C)C)c(NCC(C)C)nc2CC1` the INHIBITION was 42.15%.
In the case of `CCNC(=O)N(C)Cc1ccc(SC)c(OC)c1`, the INHIBITION is reported as -53.99%.
`COc1ccc(C(=O)NC(CC(=O)O)c2cccs2)c(OC)c1` (stereo not drawn) showed an INHIBITION of 7.01%.
With `Cc1nc(N2CCN(C(=O)c3ccco3)CC2)c2c(n1)c(C)nn2C` the INHIBITION was 1.77%.
Compound `COc1ccccc1OCCC(=O)N1CCCC1Cn1cc(C)cn1` (stereo not drawn) has an INHIBITION of -14.11%.
For `CC(=O)N(C)CC(=O)NCC1(c2c(F)cccc2F)CCCC1`, the INHIBITION was -41.54%.
Compound `COc1ccc(NC(=O)c2nc3ccccc3n(C)c2=O)cc1OC` has an INHIBITION of 9.85%.
Compound `CCOC(=O)c1nc(COc2c(C)occc2=O)no1` has an INHIBITION of 54.13%.
`CCS(=O)(=O)N1CCc2ccc(NC(=O)Nc3cccc(C)c3)cc21` showed an INHIBITION of 80.54%.
`CCS(=O)(=O)N1CCc2ccc(NC(=O)Nc3cccc(SC)c3)cc21` showed an INHIBITION of 47.4%.
In the case of `Cc1ccc(C(=O)NCCCN(C)S(C)(=O)=O)cc1-n1cccc1`, the INHIBITION is reported as -5.68%.
In the case of `COCCN1CCC(CNC(=O)C2(c3cccc(C)c3)CC2)C1` (stereo not drawn), the INHIBITION is reported as 43.79%.
For `O=C(Cc1ccccn1)N1CCc2c(O)nc(-c3cnccn3)nc2C1`, the INHIBITION was 56.57%.
With `Cc1cccc(COc2ccc(C(C)NS(N)(=O)=O)cc2)c1` (stereo not drawn) the INHIBITION was 9.42%.
Compound `COCCN(Cc1ccncc1)C(=O)C1COc2c(cccc2OC)C1` (stereo not drawn) has an INHIBITION of 45.82%.
For `Cc1ccc(N(C)S(=O)(=O)c2cc(C(=O)O)cs2)cc1`, the INHIBITION was -29.54%.
Compound `FC(F)(F)c1ccc2nc([C@H]3CCN(C4CCCCC4)C3)[nH]c2c1` has an INHIBITION of -5.77%.
`Cc1nc(NC(=O)c2c(-n3cnnn3)sc(C)c2C)sc1C` was tested, and the INHIBITION was 60.67%.
In the case of `CC(=O)NCCc1cc(N2CCN(C(C)=O)CC2)nc(C2CC2)n1`, the INHIBITION is reported as 51.61%.
For `CN1CCC(C(=O)N2CCCN(c3cccnn3)CC2)C1` (stereo not drawn), the INHIBITION was 45.48%.
With `O=C(c1ccccc1OCC1CC1)N1CCCC1Cn1cccn1` (stereo not drawn) the INHIBITION was -12.5%.
`O=C(c1cc(CC2(NCc3ccccc3)COC2)no1)N1CCCCC1` was tested, and the INHIBITION was 56.76%.
`COc1cccc(CN2CCCC3(CCN(C(=O)N4CCCC4)C3)C2)c1` (stereo not drawn) showed an INHIBITION of 50.17%.
With `C1CC(N2Cc3nnn(CC4CC4)c3C(COCC3CC3)C2)C1` (stereo not drawn) the INHIBITION was 10.71%.
For `Cc1[nH]ccc1C(=O)N(C)C1CC(=O)N(Cc2ccccc2)C1=O` (stereo not drawn), the INHIBITION was 30.59%.
`Cc1cnccc1N1CCCN(C(=O)CCc2n[nH]c(C)c2C)CC1` was tested, and the INHIBITION was -40.52%.
Work on `Cn1c(CO)cnc1SC1CCCN(c2ccccc2F)C1=O` (stereo not drawn) yielded an INHIBITION of 15.82%.
`COCCCN1CC2(CCN(Cc3ncc[nH]3)CC2)CC1=O` showed an INHIBITION of 25.13%.
`Cc1cnn(CC2CN(Cc3nc(C4CC4)no3)CCO2)c1` (stereo not drawn) showed an INHIBITION of -18.67%.
`O=C(c1cccc(S(=O)(=O)NCCc2ccccn2)c1)N1CCOCC1` was tested, and the INHIBITION was 6.84%.
`CCCc1cc(=O)[nH]c(SCc2ccccn2)n1` was tested, and the INHIBITION was 4.95%.
For `Cc1cc(NC(=O)CN2CCN(c3nccs3)C(C)C2)no1` (stereo not drawn), the INHIBITION was -2.82%.
In the case of `CC1CN(C)CCN1C(=O)c1ccn(-c2ccccc2)n1` (stereo not drawn), the INHIBITION is reported as 23.42%.
In the case of `Cc1nc(C)n(CCC(=O)N2CCc3ncc(Cl)cc3C2)n1`, the INHIBITION is reported as 40.31%.
Compound `c1cncc(-c2noc(CN3CCOC(Cn4cccn4)C3)n2)c1` (stereo not drawn) has an INHIBITION of -0.12%.
Compound `Cc1nn(C)c(C)c1C1CCCN1Cc1nc(-c2cccs2)no1` (stereo not drawn) has an INHIBITION of 45.83%.
`CCc1nccn1-c1cncc(C2CCCN2Cc2cccnc2)n1` (stereo not drawn) showed an INHIBITION of 18.91%.
In the case of `O=C(Cn1ccc(=O)[nH]c1=O)NCc1cccnc1OCC(F)(F)F`, the INHIBITION is reported as 51.76%.
With `CN1CCN(Cc2nnc(C3CCN(C(CO)CO)CC3)n2C)CC1` the INHIBITION was 59.68%.
For `NC(=O)C1CCN(C(=O)c2cccn2Cc2cccs2)C1` (stereo not drawn), the INHIBITION was -8.9%.
`CCCS(=O)(=O)N1CCC2(CC1)CC(N1CCCC1)c1ccccc12` (stereo not drawn) gave an INHIBITION of -21.74%.
Compound `Cn1c(-c2ccccc2Cl)nc2cc(C(=O)NCCOCCO)cnc21` has an INHIBITION of 2.7%.
With `c1ccc2nc(CN3CCCC3c3noc(C4CC4)n3)ccc2c1` (stereo not drawn) the INHIBITION was 0.74%.
`O=C(Nc1cc(C(F)(F)F)c[nH]c1=O)c1ccco1` showed an INHIBITION of 56.67%.
In the case of `Cn1cc(-c2cnc(N3CCOCC3)nc2)cc1C(=O)NCCC#N`, the INHIBITION is reported as -0.45%.
`O=C(Cn1cccn1)N(CCO)CCSc1ccc(Cl)cc1` showed an INHIBITION of -5.53%.
`Cc1ncncc1C(=O)N1CCCN(Cc2ncc(Cl)n2C)CC1` gave an INHIBITION of -16.3%.
With `O=C(NCCN1CCOCC1)NCc1ncc(-c2ccccc2)o1` the INHIBITION was 24.89%.
With `CCOc1cc(CN[C@@H]2COC[C@H]2Cc2cc(C)no2)ccc1O` the INHIBITION was 33.64%.
`COC(=O)CCNC(=O)c1ccc(NC(=O)N(C)CC(C)(C)C)cc1` was tested, and the INHIBITION was 6.85%.
In the case of `CC(C)CNc1nnc(SC(C(=O)NCc2cccnc2)C(C)C)s1` (stereo not drawn), the INHIBITION is reported as -16.56%.
`CCn1c(=O)n(Cc2nc(C3CC3)no2)c2ccccc21` gave an INHIBITION of 30.82%.
Work on `COCCCN1CC2(CCN(C(=O)c3ccc(=O)n(C)c3)CC2)CC1=O` yielded an INHIBITION of 44.23%.
Work on `Cc1ccccc1C(=O)N1CCC2(CC1)CC(c1cnn(C)c1)CO2` (stereo not drawn) yielded an INHIBITION of 42.27%.
For `Cc1cc(C2CCCN(CCc3ccccn3)C2)n[nH]1` (stereo not drawn), the INHIBITION was -12.48%.
Compound `NC(=O)C(NC(=O)COC1CCCC1)c1ccccc1` (stereo not drawn) has an INHIBITION of -6.27%.
Work on `NC(=O)CC1CCN(CC(O)c2ccc(Br)cc2)CC1` (stereo not drawn) yielded an INHIBITION of -58.06%.
`CSc1ccc(NCc2csc(CS(C)(=O)=O)n2)cc1F` showed an INHIBITION of 28.95%.
